ChEMBL document CHEMBL3433997, “St. Jude Leishmania screening dataset” (2016)

Legend:
Type in all cases: functional
[1] = molecular target: Solute carrier family 2, facilitated glucose transporter member 1 (Homo sapiens) (UniProt P11166); assay: ST_JUDE_LEISH: Cytotoxicity at 2uM final concentration against transgenic Leishmania Mexicana promastigotes LmGLUT1 that are glucose transport deficient and complemented with the human glucose transporter GLUT1. Activity is measured by DNA content using SYBR green in vitro
[2] = molecular target: Hexose transporter 1 (Plasmodium falciparum) (UniProt O97467); assay: ST_JUDE_LEISH: Cytotoxicity at 2uM final concentration against transgenic Leishmania Mexicana promastigotes LmPfHT that are glucose transport deficient and complemented with the Plasmodium falciparum hexose transporter. Activity is measured by DNA content using SYBR green in vitro
[3] = molecular target: Glucose transporter (Leishmania mexicana) (UniProt O61059); assay: ST_JUDE_LEISH: Cytotoxicity at 2uM final concentration against transgenic Leishmania Mexicana promastigotes LmGT2 that are glucose transport deficient and complemented with the L. Mexicana glucose transporter 2. Activity is measured by DNA content using SYBR green in vitro

Solute carrier family 2, facilitated glucose transporter member 1 (Homo sapiens), sequence (P11166 whole entry): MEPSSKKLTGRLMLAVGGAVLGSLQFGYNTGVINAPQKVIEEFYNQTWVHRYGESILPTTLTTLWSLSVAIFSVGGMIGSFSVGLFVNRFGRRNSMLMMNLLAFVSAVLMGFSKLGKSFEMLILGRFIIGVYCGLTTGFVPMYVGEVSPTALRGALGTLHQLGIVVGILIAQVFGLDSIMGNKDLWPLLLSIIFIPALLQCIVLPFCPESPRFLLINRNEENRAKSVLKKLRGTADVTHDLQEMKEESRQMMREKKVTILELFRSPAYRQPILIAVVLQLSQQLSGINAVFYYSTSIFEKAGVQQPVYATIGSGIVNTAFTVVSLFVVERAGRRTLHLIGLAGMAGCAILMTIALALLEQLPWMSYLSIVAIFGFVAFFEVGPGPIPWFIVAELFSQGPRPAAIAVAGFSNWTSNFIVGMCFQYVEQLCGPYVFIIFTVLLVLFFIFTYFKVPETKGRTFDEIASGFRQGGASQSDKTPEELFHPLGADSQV

| Structure (SMILES) | inhibition [1] | inhibition [2] | inhibition [3] |
| --- | --- | --- | --- |
| O=C(Nc1ccc(F)cc1)c1cnc(N2CCN(c3ccncc3)CC2)c(Cl)c1 | 16% | 10.4% | 3.86% |
| CN(C(=O)/C=C/c1cc(C(F)(F)F)ccc1F)C1CCN(CCCCCNC(=O)/C=C/c2ccc(Cl)c(Cl)c2)CC1 | 3.67% | 3.45% | 2.56% |
| Cc1cc(CN2CC[C@H](NC(=O)c3ccc(Cl)c(Cl)c3)C2)ccc1OCCN1CCCC1 | -1.05% | 1.81% | -2.1% |
| Cc1ccc(NC(=O)N2CCC(n3c(-c4ccccc4)nc4cccnc43)CC2)cc1F | 6.53% | 7.11% | 5.43% |
| CCCCCCOc1ccc(C(=O)NCCCC2CCN(CCCCCNC(=O)C=Cc3ccc(Cl)c(Cl)c3)CC2)cc1 | 2.75% | 4.46% | 3.91% |
| O=C(/C=C/c1ccc(Cl)cc1)NCCCCCN1CCC(C(=O)Nc2ccc(Cl)cc2)CC1 | -0.92% | 0.51% | 2.24% |
| CCCc1ccc(C2CCN(CCCCNC(=O)c3ccc(NC(=O)c4ccc(Cl)cc4)cc3)CC2)cc1 | 0.56% | -1% | 0.1% |
| O=C(Nc1ccc(-c2ccccc2)c(OCCN2CCNCC2)c1)c1ccc(-c2ccc(Cl)cc2)cc1 | 3.89% | 5.96% | 3.11% |
| N#Cc1cncc(-c2nc3c(N4CCN(c5cnccn5)CC4)cccc3n2CCNCc2ccccc2)c1 | 2.77% | 1.47% | -3.33% |
| COc1cc(C(=O)N2CCOC(CCN3CCC4c5ccccc5CC43)(c3ccc(Cl)c(Cl)c3)C2)cc(OC)c1OC (centres undefined) | 3.86% | -2.68% | 9.19% |
| Cc1ccc(C(C)C)c(Oc2cnc(NC(CO)c3ccccc3)nc2N)c1 (centres undefined) | 9.07% | 8.83% | 8.45% |
| O=C(O)CCSSc1cccc[n+]1[O-] | 29.9% | 48.3% | 3.25% |
| COc1cc2ccccc2c(CON2C(=N)N=C(N)NC2(C)C)c1OC | 2.53% | 2.15% | 1.62% |
| O=C(/C=C/c1ccc(Cl)c(Cl)c1)NCCCCCN1CCC(NC(=O)Nc2cccc(Cl)c2)CC1 | 3.22% | 4.71% | 3.33% |
| C#CCNC(=O)c1ccc(-c2ccnc(Nc3cccc(CCCN4CCOCC4)c3)n2)s1 | 37.4% | 37.9% | 27.2% |
| O=C(Nc1ccc(Oc2ccccc2)cc1)N[C@H]1CCN(Cc2ccc(OCCCN3CCCCC3)cc2)C1 | -2.21% | -1.17% | -3.91% |
| Fc1ccc(Nc2ccnc3cc(I)ccc23)c(Cl)c1 | 2.32% | 2.73% | 1.47% |
| Cc1nc2nc(N)nc(N)c2c(C)c1Cc1ccccc1 | 3.29% | 2.88% | 1.2% |
| Cc1cc(OCc2ccccc2)c(OCc2ccccc2)cc1C(O)CN(C)Cc1ccccc1 (centres undefined) | 0.44% | 1.08% | -0.1% |
| COC(=O)Cn1c(C2CCN(CC3CCN(C(=O)/C=C/c4ccc(Cl)c(Cl)c4)CC3)CC2)nc2ccccc21 | 3.09% | 0.62% | 2.04% |
| Cc1cc(NC(=O)c2sc3ccccc3c2O)no1 | 2.41% | 1.84% | 0.64% |
| Cc1nc(N)nc(N)c1CCCOc1ccccc1Cl | 13.2% | 27.9% | 5.78% |
| Clc1ccc2nc(-c3cccnc3)[nH]c2c1 | 6.05% | 8.47% | 6.56% |
| O=C(NC1CC1)c1cnc(N2CCN(Cc3c(F)cccc3Cl)CC2)c(Cl)c1 | 12% | 1.02% | -3.18% |
| COc1ccc(CCCON2C(=N)N=C(N)NC2(C)C)cc1 | 16.7% | 23% | 18% |

| Structure (SMILES) | inhibition [1] | inhibition [2] | inhibition [3] |
| --- | --- | --- | --- |
| Fc1ccc(CNc2nc(-c3ccc(F)c(C(F)(F)F)c3)n(-c3cccc(C(F)(F)F)c3)n2)cc1 | 4.39% | 5.8% | 3.42% |
| CCCOc1ccc(N2C(N)=NC(N)=NC2(C)C)cc1 | 3.43% | 1.16% | 2.09% |
| CC[C@H](C)CNC(=O)c1cncc(-c2ccc(CNCCCc3ccccc3)cc2)c1 | 1.47% | -1.11% | -2.21% |
| O=C(/C=C/c1ccc(Cl)cc1)NCCCCCN1CCC(C(=O)Nc2cccc(Cl)c2)CC1 | 2.16% | 2.2% | 0.58% |
| COc1ccc(CCn2c(C3CCCCC3)nc3oc4ccccc4c(=O)c3c2=O)cc1 | 3% | 5.28% | -0.12% |
| Fc1ccccc1C=NNc1ccnc2cc(Cl)ccc12 | 5.84% | 7.17% | 6.07% |
| CCc1n[nH]c(C(=O)Nc2cccc(N3CCCC3)c2)c1C | 0.38% | 1.73% | -1.36% |
| CC1CCCN(c2ccc(NC(=O)c3cccs3)cc2[N+](=O)[O-])C1 (centres undefined) | 1.22% | 1.19% | -1.43% |
| CC1(CCCCN2CCC(Oc3ccc(F)cc3F)CC2)C(=O)Nc2ccccc21 (centres undefined) | 3.9% | 3.15% | 5.35% |
| COc1ccc(-c2cccc(NC(=O)c3cccc(C#N)c3)c2)cc1CN(C)CCO | 3.7% | 5.06% | 5.5% |
| Cc1[nH]c(C)c(-c2ccc(-c3ccc(OC(F)(F)F)cc3)nc2)c(=O)c1Cl | -0.94% | -0.29% | 0.22% |
| O=c1c2c([nH]c3cc(Cl)ccc13)CCCC2 | 4.95% | 3.08% | 3.09% |
| CC(C)C(C)(C#N)NC(=O)CSc1nc2ccc([N+](=O)[O-])cc2s1 (centres undefined) | -0.35% | 0.01% | -1.55% |
| COc1ccc2nc(C)cc(Nc3ccc(Oc4ccc5ccccc5c4)c(Cl)c3)c2c1 | 7.14% | 7.63% | 1.45% |
| O=C(c1cccc(-c2ccc(-c3nc4cc(C(F)(F)F)ccc4[nH]3)cc2)c1)N1CCCCC1CN1CCC(O)C1 (centres undefined) | 0.99% | 1.44% | 2.26% |
| CCCN1CCN(CCNc2c3ccccc3nc3ccccc23)CC1 | 96.4% | 97.2% | 94.2% |
| CCCCCCCc1c(C)nc2cc(OC)ccc2c1O | 7.36% | 9.59% | 7.02% |
| COc1ccc(CCNC(=O)c2cc(C)ccc2O)cc1-c1ccc(C(C)(C)C)cc1 | 4.36% | 2.89% | 4.35% |
| N#Cc1ccc2c(c1)CCN(CCC1CCC(NC(=O)c3cccc(-c4ccc(F)cc4)c3)CC1)CC2 (centres undefined) | 5.14% | 2.32% | 5.8% |
| O=C(O[C@H]1CN[C@H](C#Cc2cc3c(Nc4ccc(OCc5cccc(F)c5)c(Cl)c4)ncnc3s2)C1)N1CCCC1 | 3.78% | 6.01% | 4.65% |
| CN(C)CCCn1c(N)c(-c2nc3ccccc3[nH]2)c2nc(C#N)c(C#N)nc21 | -1.02% | 2.05% | -0.05% |
| c1ccc2c(CNCCCN3CCN(CCCNCc4c5ccccc5cc5ccccc45)CC3)c3ccccc3cc2c1 | 10.3% | 4% | 0.34% |
| O=S(=O)(Nc1ccc(CCN2CCCCC2CCN2CCCC2)cc1)c1ccc(-c2ccccc2)cc1 (centres undefined) | 9.09% | 14.3% | 3.63% |
| Clc1ncnc2ncn(Cc3cccc(Br)c3)c12 | 15.3% | 10.7% | 10.8% |
| COc1ccc(-c2cncc3ccc(C(=O)NCCCn4ccnc4)nc23)cc1 | 7.45% | 8.66% | 7.3% |

| Structure (SMILES) | inhibition [1] | inhibition [2] | inhibition [3] |
| --- | --- | --- | --- |
| Clc1ccc2c(NN=Cc3ccco3)ccnc2c1 | 3.59% | 3.49% | 0.47% |
| Cc1[nH]c(C)c(-c2ccc(-c3ccccc3Cl)nc2)c(=O)c1Br | 0.1% | 1.48% | -0.05% |
| CCN(CCCN1CCCCC1)c1cc(C)nc(Nc2ccc(F)c(C(F)(F)F)c2)n1 | -1.41% | -1.38% | -0.24% |
| CS(=O)(=O)CCNCc1nc(-c2ccc3ncnc(Nc4ccc(OCc5cccc(F)c5)c(Cl)c4)c3c2)cs1 | 3.7% | 2.03% | -1.62% |
| Cc1cccc2nc(-c3ccc(-c4ccc(CNCCN5CCNCC5)cc4)s3)[nH]c12 | 2.77% | 3.12% | 3.22% |
| CC(CCON1C(N)=NC(N)=NC1(C)C)c1ccc(Cl)c(Cl)c1 (centres undefined) | 26.6% | 41.4% | 27.7% |
| COC(=O)c1cccc(NC(=O)NC2CCN(c3ccnc(NCc4ccc(F)cc4)n3)CC2)c1 | -2.83% | -2.8% | -0.54% |
| Nc1cccc(CNCc2cccc(-c3ccc(-c4nc5ccccc5[nH]4)s3)c2)c1 | 7.77% | 8.55% | 5.7% |
| Cc1ccc(-n2c(C)cc(C(=O)CN3C(=O)NC(Cc4ccccc4)C3=O)c2C)cc1 (centres undefined) | 0.81% | -1.87% | 0.55% |
| CC(C)C[C@H](NC(=O)c1cc2ccccc2s1)C(=O)N[C@H]1CCN(Cc2ccc(I)c(OCCN3CCCC3)c2)C1 | -0.35% | -1.55% | -0.29% |
| O=C(N[C@@H](Cc1ccccc1)C(=O)NCCN1CCCCC1)c1ccc(O)c(-c2cccc(C(F)(F)F)c2)c1 | 2.63% | 1.38% | 2.46% |
| Cc1cccc2nc(-c3cccc(-c4ccc(CNCc5cnn(-c6ccccc6)n5)cc4)c3)[nH]c12 | 0.18% | 2.02% | 0.22% |
| COc1ccc(NC2=C(c3ccccc3)C(=O)c3ccccc32)cn1 | 7.83% | 4.66% | 3.49% |
| Cc1ccc2[nH]c(-c3ccc(C=CC(=O)NCc4ccc(Cl)c(Cl)c4)cc3)nc2c1 | 10.3% | 9.48% | 4.93% |
| COc1cc(Cc2cnc(N)nc2N)cc(OCCCCC#N)c1OC | 2.09% | 1.74% | 5.77% |
| N#Cc1ccc(-c2ccc(C(=O)NCCCCN3CCC(c4ccc5c(c4OCc4ccncc4)CCCC5)CC3)cc2)cc1 | 0.21% | 3.1% | 1.26% |
| O=S(=O)(NCCN1CCCC1)c1ccc(-c2ccc(CNCc3ccccc3)cc2)cc1 | 2.85% | 1.2% | -0.93% |
| O=C(Nc1cccc(-c2cccc(-c3nc4cc(C(F)(F)F)ccc4[nH]3)c2)c1)c1ccoc1 | 10.4% | 10.1% | 8.15% |
| COc1cc2nc(N3CCN(C(=O)c4ccco4)CC3)nc(NCc3ccccc3)c2cc1OC | 14.9% | 15.2% | 11.1% |
| CCN(CC)CCOc1ccc(C(O)(C#CC(O)(c2ccc(Br)cc2)c2ccc(OCCN(CC)CC)cc2)c2ccc(Br)cc2)cc1 (centres undefined) | 4.97% | 5% | 3.37% |
| CCn1ccc2c(N3CCCCS3(=O)=O)cc(C(=O)N[C@@H](Cc3ccccc3)[C@H](O)CNC3CCCCC3)cc21 | 5.11% | 5.66% | 3.42% |
| O=S(=O)(NCCN1CCCC1)c1ccc(-c2ccc(CNC3Cc4ccccc4C3)cc2)s1 | 5.8% | 12.6% | 1.34% |
| Cc1cc(C)cc(CC(=O)N2CCC(n3c(C)nc4ccc(C)cc43)CC2)c1 | 2.35% | 1.45% | 1.51% |
